Screens (PubChem BioAssay)
Rows were chosen to be rich in hits. Some 3.1% of all compounds tested hit in one or more screens of this group.
Mcl-1 Bim block: inhibitors of Bim-Mcl-1 interaction, human; Bead-based flow cytometry, Bim peptide-Mcl-1 binding; inhibition, % at 10 µM; 190,000 compounds, 0.1% hits; AID 1009; in the data active means inhibition above about 40%;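 further: 0% = no compound tracer wells and 100% = peptide blocker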
Mcl1 Noxa PPI: disrupts binding of human Mcl-1 to Noxa peptide. Q07820. TR-FRET Mcl-1/Noxa peptide binding, 2 h. inhibition, % at 21.7 µM. 220,000 compounds, 1.5% hits;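 active means compounds that cut the protein-peptide binding signal by more than 50% relative to plate controls in a single-dose test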;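 further: His-tagged Mcl-1 with rhodamine Noxa BH3 peptide and terbium anti-His antibody; 0% = Mcl-1 plus Noxa peptide wells and 100% = peptide-only wells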
Mcl1 Bid PPI: disrupts binding of human Mcl-1 to Bid peptide; TR-FRET Mcl-1/Bid-Dy647 peptide binding, 1536-well; inhibition, % at 21.7 µM; 220,000 compounds, 0.97% hits; AID 1021;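 active means compounds that cut the binding signal by more than half at the single screening dose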;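 further: His-tagged Mcl-1 with europium anti-His antibody binding Bid BH3 peptide; 0% = Mcl-1 plus peptide wells and 100% = peptide-only wells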
14-3-3 Bad inh: disrupts binding of bovine 14-3-3 zeta to phospho-Bad peptide. 220,000 compounds, 0.71% hits. AID 781. inhibition, % at 21.7 µM. P63103. TR-FRET 14-3-3zeta/Dy647-pBad peptide displacement, 1 h;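 active means inhibition above about 70%, limit read from the data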;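 further: 0% = full 14-3-3 plus peptide FRET controls and 100% = background without 14-3-3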
p47phox inh: blocks human p47phox regulatory protein of NADPH oxidases; P14598; p47phox/p22phox peptide binding, fluorescence polarization, 2 h; inhibition, % at 24.7 µM; 220,000 compounds, 0.53% hits; AID 1274;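 active means inhibition above about 30%, limit read from the data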;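 further: 0% = p47phox with labelled peptide and 100% = labelled peptide alone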
Target sequence (P14598 whole entry, looked up): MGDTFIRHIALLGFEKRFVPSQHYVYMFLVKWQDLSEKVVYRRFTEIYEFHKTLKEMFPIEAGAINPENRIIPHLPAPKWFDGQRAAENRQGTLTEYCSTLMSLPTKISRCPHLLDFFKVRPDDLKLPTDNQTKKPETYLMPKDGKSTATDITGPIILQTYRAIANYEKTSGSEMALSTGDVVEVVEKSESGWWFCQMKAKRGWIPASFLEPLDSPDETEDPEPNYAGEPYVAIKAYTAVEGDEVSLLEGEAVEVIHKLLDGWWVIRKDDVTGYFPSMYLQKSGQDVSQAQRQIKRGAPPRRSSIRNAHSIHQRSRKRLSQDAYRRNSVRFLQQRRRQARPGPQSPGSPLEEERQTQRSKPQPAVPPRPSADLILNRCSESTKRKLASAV
The depositor's hits bear a star; · = no result shown; [ ] = remark or other dose.

SMILES	Mcl-1 Bim block	Mcl1 Noxa PPI	Mcl1 Bid PPI	14-3-3 Bad inh	p47phox inh
CC(=O)Nc1cccc(C(=O)/C=C/c2ccc(/C=C/C(=O)c3cccc(NC(C)=O)c3)cc2)c1	-5	45	59*	30	12
C#Cc1ccc(C(=O)Nc2cc(C(N)=O)ccc2N2CCOCC2)cc1	2	51*	-6	-3	-15
O=C(Nc1ccc2oc(-c3cccnc3)nc2c1)c1ccc([N+](=O)[O-])o1	0	67*	61*	65	11
Cc1nn(C)c(C(=O)Nc2ccn(Cc3c(F)c(F)cc(F)c3F)n2)c1[N+](=O)[O-]	1	16	-23	7	150*
C(=N\N1CCN(Cc2ccccc2)CC1)/c1ccccc1	·	-5	-73	4	-1
Cc1ccc(NC(=S)N(CCCN2CCCC2)Cc2cccn2Cc2ccc(Cl)cc2)cc1C	-4	16	-26	-9	5
C=CCSc1nc(NC)c2sccc2n1	-1	0	9	-3	-13
COc1ccc(Nc2ccnc3ccccc23)cc1	-2	6	-16	32	9
COc1cc(OC)c(C2C(C#N)=C(C)NC(C)=C2C#N)c(C(=O)O)c1	·	9	-9	-3	-7
Cc1ccc(S(=O)(=O)CCC(=O)OC(C)C(=O)c2c(C)[nH]c3ccccc23)cc1 (stereo not drawn)	-3	13	7	6	6
Cc1ccccc1Nc1cc(C)c2c(O)cccc2n1	-2	50	-1	-2	-24
COc1ccccc1C(=O)C1CCCN(C(=O)c2cc(CC(C)C)nc(C)n2)C1 (stereo not drawn)	0	4	-9	-9	-5
COc1cc(NC(=O)c2cccnc2)ccc1-c1cc2ccccc2oc1=O	-1	51*	20	35	8
CC(=O)NS(=O)(=O)c1ccc(NC(=O)c2oc3c(Cl)cccc3c2C)cc1	·	21	10	0	-9
c1cc2ccc3ccc(CN4CCOCC4)c4ccc(c1)c2c34	-2	29	10	85*[fluorescence artefact?]	-5
CSc1ccc(N=Nc2c(C)[nH]n(C)c2=O)cc1	·	11	-13	-2	-29
CCOC(=O)Cc1cc(=O)n2[nH]cc(-c3cccc(Br)c3)c2n1	-3	-1	-28	-24	-12
CCS(=O)(=O)c1ccc(S(=O)(=O)CC)s1	0	-7	70*	13	-12
COc1ccc(C(=O)/C=C/C(=O)N(Cc2ccccc2)C(C(=O)NC2CCCCC2)c2ccncc2)c(O)c1 (stereo not drawn)	0	16	-22	-10	-7
NC(=O)c1cc(N)ccc1N1CCCC1	-2	23	-26	2	140*
COc1cc(CN2CCN(C(=O)CC(C)C)CC2)cc(OC)c1O	-8	10	51*	39	-8
CCSC(=O)NC1CCCCC1	·	-4	-9	1	-13
CC(C)(C)c1cc(-c2ccco2)c(C#N)c(SCC#N)n1	1	6	2	4	-4
CS(=O)(=O)C1=NSC2=NC(=O)/C(=C\c3cccn3-c3ccccc3Cl)C(=N)N21	1	89*	-8	4	-91
Cc1ccc2nc(SCC3CCCCO3)[nH]c2c1 (stereo not drawn)	·	-17	-20	-2	-4
CCOc1ccc(Oc2ccccc2NC(=O)CCNC(C)=O)cc1	0	3	-18	-4	-9
O=[N+]([O-])c1ccccc1NC(=S)N/N=C/c1ccc(O)c(O)c1	0	55*	-97	-10	2
Cc1ccccc1N=C1NC(=O)CC(c2ccccc2)S1 (stereo not drawn)	0	-18	-37	-6	-7
Nc1nc(SCc2ccc([N+](=O)[O-])cc2)nc2nc3c(cc12)CCCC3	2	5	79*	13	-14
